Molecules are shown by their SMILES. Active and inactive are the calls of the source.

Experiment [1] deals with Plasmodium falciparum Sir2 (PF13_0152, Sir2A). Put plainly: Plasmodium falciparum Sir2A binding compounds – biochemical, small-molecule microarray, 635 nm fluorescence, primary screen (AID 1098).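 Further: score merges spot fluorescence intensity with its signal-to-noise ratio.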 As to conditions: fluorescence 635 nm, higher = more signal.
The nature of experiment [2]: probe aDKK1 binding to arrayed compounds – biochemical, biotinylated probe, 635/667 nm fluorescence, primary screen (AID 1099).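 Further: score merges 667nm spot fluorescence with signal to noise across triplicate slides.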 As to conditions: small-molecule microarray, higher = more signal.
A short description of experiment [3]: probe aCHRDL2 binding to arrayed compounds – biochemical, biotinylated probe, 635/667 nm fluorescence, primary screen (AID 1100). The settings on record: small-molecule microarray, higher = more signal.
The nature of experiment [4]: change in splice reporter luminescence, either direction, cell-based, HEK293, spliceosome inhibition project, primary screen (AID 1101).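 Further: HEK293 cells carrying a splicing-competent luciferase reporter gene; test concentration not given here.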 As to conditions: HEK293 splicing luciferase reporter, 24 h, higher = more signal, called active from +8 up or from −8 down. Background: In a reporter assay the amount or activity of a reporter protein is the signal.
The target of experiment [5] is Fibroblast growth factor 10 (Homo sapiens) (UniProt O15520). Put plainly: compounds binding fibroblast growth factor 10 – biochemical, small-molecule microarray, 635 nm fluorescence, primary screen (AID 1102). The settings on record: FGF10 binding, fluorescence 635 nm, higher = more signal.
In experiment [6] the test system is glycogen synthase kinase-3 (GSK3A per assay name; protocol says GSK3B). Description: compounds binding glycogen synthase kinase-3 – biochemical, small-molecule microarray, 635 nm fluorescence, GSK3A, primary screen (AID 1103). Further: the record names both GSK3A and GSK3B. As to conditions: fluorescence 635 nm, higher = more signal.
The target in experiment [7] is Epidermal growth factor receptor (Homo sapiens) (UniProt P00533). Put plainly: compounds binding epidermal growth factor receptor – biochemical, small-molecule microarray, 635 nm fluorescence, primary screen (AID 1104).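 Further: score merges 667 nm emission intensity with spot signal to noise over triplicate slides.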 As to conditions: EGFR binding, higher = more signal.
Experiment [8] deals with Follistatin-related protein 3 (Homo sapiens) (UniProt O95633). Description: compounds binding follistatin-related protein 3 – biochemical, small-molecule microarray, 635 nm fluorescence, primary screen (AID 1105).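 Further: score merges emission near 667 nm and signal to noise per printed spot across three slides.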 The settings on record: FSTL3 binding, higher = more signal.
Experiment [9] concerns the target Dickkopf-related protein 1 (Homo sapiens) (UniProt O94907). Put plainly: small molecules binding DKK1 protein – biochemical, small-molecule microarray, 635 nm fluorescence scan, primary screen (AID 1106).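 Further: score merges emission near 667 nm with signal to noise over three replicate slides.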 As to conditions: higher = more signal.
In experiment [10] the test system is Inhibin beta A chain (activin A). Description: small molecules binding activin A – biochemical, small-molecule microarray, 635 nm fluorescence scan, primary screen (AID 1107).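 Further: mouse activin A protein probed at 4.33 µg/mL on printed slides; score merges bound-protein fluorescence near 667 nm with spot signal-to-noise.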 The settings on record: INHBA, higher = more signal.
Experiment [11] has as its system Human papillomavirus type 1a protein E7 (residues 44-93). Put plainly: small molecules binding HPV E7 44-93 – biochemical, small-molecule microarray, residues 44-93, 635 nm fluorescence, primary screen (AID 1108).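 Further: E7 fragment applied at 1 µg/mL in TBST for 1 h at 4 C; score combines spot fluorescence with its signal to noise ratio.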 The settings on record: fluorescence 635 nm, higher = more signal.
Experiment [12] can be described thus: hepatitis C replication reporter changes, two-sided – Huh7 cells, luciferase reporter, HCV replication inhibitor project, primary screen (AID 1109).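 Further: huh7 hepatoma cells harbouring a luciferase neomycin HCV replicon reporter; luciferase luminescence as measure of HCV replicon replication; test concentration not given here.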 The settings on record: Huh7 HCV replicon luciferase reporter, 48 h; higher = more signal.
The target of experiment [13] is Left-right determination factor 2 (Homo sapiens) (UniProt O00292). Description: small molecules binding LEFTY2 protein – biochemical, small-molecule microarray, 635 nm fluorescence scan, primary screen (AID 1110). The settings on record: higher = more signal.
For experiment [14], the target named is Calmodulin-1 (Homo sapiens) (UniProt P0DP23). Description: small molecules binding calmodulin-1 with EGTA – biochemical, small-molecule microarray, Cy5-labelled CALM1, profiling panel (AID 1111).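 Further: labelled calmodulin applied in Tris saline Tween buffer holding calcium plus EGTA and DTT.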 The settings on record: Cy5-CALM1 binding fluorescence, higher = more signal.
Experiment [15] has the same target. Put plainly: small molecules binding Ca-loaded calmodulin-1 – biochemical, small-molecule microarray, Cy5-labelled CALM1, plus calcium, artefact control for SMM control-protein annotation, profiling panel (AID 1112).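 Further: score merges spot fluorescence with signal to noise from triplicate slides.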 As to conditions: Cy5-CALM1 binding fluorescence, higher = more signal.
Experiment [16] in a line: probe aWnt5a binding to arrayed compounds – biochemical, biotinylated probe, 635/667 nm fluorescence, primary screen (AID 1113).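 Further: score merges 667 nm fluorescence intensity with signal-to-noise per printed feature.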 The settings on record: small-molecule microarray, higher = more signal.
A short description of experiment [17]: probe aShh binding to arrayed compounds – biochemical, biotinylated probe, 635/667 nm fluorescence, primary screen (AID 1114).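 Further: probe is biotin-labelled aShh protein from a stem cell growth factor screen; measures binding of labelled protein to compounds printed on the slide; score merges feature fluorescence at 667 nm with signal-to-noise.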 As to conditions: small-molecule microarray, higher = more signal.
A short description of experiment [18]: probe aNog binding to arrayed compounds – biochemical, biotinylated probe, 635/667 nm fluorescence, primary screen (AID 1115).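 Further: probe is biotinylated aNog protein used at 0.15 µg/mL for 1 h at 4 C; z-score combines 667 nm fluorescence of each spot with its signal to noise.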 The settings on record: small-molecule microarray, higher = more signal.
Experiment [19] deals with Torsin-1A-interacting protein 1 (Homo sapiens) (UniProt Q5JTV8). Put plainly: compound microarray binding of lysate hLAP1 – cell lysate, small-molecule microarray, COS7 lysate, 635/667 nm fluorescence, primary screen (AID 1116). The settings on record: 635 nm fluorescence, higher = more signal.
Experiment [20] concerns the target Alpha-bungarotoxin (Bungarus multicinctus) (UniProt P60615). Description: compounds binding labelled alpha-BTX control protein – biochemical, small-molecule microarray, Alexa647 label, 635/667 nm fluorescence, artefact control for SMM control protein annotation, profiling panel (AID 1117). The settings on record: alpha-BTX-A647 binding fluorescence, higher = more signal.

Chain of Fibroblast growth factor 10 (Homo sapiens) (O15520 whole entry, looked up): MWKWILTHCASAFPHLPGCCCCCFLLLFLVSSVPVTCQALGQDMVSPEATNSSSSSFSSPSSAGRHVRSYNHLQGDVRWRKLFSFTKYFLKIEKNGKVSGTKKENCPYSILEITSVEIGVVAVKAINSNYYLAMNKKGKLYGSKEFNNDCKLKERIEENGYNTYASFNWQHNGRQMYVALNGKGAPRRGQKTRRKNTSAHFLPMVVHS
Chain of Epidermal growth factor receptor (Homo sapiens) (P00533 whole entry, looked up): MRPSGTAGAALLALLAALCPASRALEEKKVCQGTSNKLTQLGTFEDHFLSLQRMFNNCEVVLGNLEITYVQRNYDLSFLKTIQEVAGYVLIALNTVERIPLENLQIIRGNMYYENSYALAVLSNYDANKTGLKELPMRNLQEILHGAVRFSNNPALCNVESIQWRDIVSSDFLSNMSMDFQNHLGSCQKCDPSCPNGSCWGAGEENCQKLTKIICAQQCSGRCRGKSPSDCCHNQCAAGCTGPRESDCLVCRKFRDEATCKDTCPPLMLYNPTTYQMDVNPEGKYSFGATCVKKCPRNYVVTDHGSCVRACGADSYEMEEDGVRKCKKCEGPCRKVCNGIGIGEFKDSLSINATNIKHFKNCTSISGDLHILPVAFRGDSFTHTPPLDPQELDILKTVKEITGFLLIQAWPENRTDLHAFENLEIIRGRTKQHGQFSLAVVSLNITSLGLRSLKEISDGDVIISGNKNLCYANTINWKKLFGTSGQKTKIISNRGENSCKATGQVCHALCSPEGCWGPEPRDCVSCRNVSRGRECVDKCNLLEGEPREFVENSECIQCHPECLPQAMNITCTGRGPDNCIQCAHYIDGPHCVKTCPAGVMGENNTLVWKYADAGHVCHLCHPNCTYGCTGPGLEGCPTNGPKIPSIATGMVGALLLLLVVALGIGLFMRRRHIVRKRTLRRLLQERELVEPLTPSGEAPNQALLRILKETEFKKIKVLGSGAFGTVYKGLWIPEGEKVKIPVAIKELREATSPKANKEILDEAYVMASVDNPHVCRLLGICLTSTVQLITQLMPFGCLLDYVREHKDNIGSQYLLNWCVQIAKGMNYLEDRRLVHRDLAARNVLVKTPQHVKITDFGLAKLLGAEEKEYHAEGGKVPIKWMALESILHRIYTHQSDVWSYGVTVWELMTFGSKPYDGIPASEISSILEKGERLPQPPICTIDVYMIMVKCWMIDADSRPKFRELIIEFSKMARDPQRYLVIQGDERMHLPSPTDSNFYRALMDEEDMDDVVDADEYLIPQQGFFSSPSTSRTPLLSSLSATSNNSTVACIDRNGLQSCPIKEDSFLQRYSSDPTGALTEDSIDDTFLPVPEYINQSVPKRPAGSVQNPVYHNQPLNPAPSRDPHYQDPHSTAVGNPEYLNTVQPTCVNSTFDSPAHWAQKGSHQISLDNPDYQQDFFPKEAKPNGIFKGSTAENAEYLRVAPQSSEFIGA
Chain of Alpha-bungarotoxin (Bungarus multicinctus) (P60615 whole entry, looked up): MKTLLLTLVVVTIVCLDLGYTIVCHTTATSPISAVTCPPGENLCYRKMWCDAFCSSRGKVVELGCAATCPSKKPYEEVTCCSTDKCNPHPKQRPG
Chain of Torsin-1A-interacting protein 1 (Homo sapiens) (Q5JTV8 whole entry, looked up): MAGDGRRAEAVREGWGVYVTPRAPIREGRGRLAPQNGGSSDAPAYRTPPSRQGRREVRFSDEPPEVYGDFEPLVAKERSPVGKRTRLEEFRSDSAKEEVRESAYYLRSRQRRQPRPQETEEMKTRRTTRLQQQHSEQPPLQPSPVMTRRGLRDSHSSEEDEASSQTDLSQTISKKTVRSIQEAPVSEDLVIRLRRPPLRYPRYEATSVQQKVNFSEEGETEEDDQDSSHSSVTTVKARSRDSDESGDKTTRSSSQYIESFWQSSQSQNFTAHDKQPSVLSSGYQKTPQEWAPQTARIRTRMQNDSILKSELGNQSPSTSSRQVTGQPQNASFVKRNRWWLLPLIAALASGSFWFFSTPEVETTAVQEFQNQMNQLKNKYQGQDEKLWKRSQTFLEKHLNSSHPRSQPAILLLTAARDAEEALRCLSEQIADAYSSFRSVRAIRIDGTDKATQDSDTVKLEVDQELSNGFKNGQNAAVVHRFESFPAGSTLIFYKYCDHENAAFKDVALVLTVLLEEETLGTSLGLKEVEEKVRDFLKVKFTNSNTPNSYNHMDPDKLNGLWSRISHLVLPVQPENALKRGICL
Chain of Left-right determination factor 2 (Homo sapiens) (O00292 whole entry, looked up): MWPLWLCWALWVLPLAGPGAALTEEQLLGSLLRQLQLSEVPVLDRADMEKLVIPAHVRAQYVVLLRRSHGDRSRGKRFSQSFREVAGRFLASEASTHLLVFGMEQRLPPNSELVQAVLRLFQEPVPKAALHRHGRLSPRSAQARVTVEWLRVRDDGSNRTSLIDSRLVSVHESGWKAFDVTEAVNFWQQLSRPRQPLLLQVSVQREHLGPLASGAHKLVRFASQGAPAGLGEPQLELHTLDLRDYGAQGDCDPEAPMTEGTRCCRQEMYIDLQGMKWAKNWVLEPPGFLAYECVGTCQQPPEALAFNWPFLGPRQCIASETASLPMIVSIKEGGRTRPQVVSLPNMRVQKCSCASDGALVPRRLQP
Chain of Dickkopf-related protein 1 (Homo sapiens) (O94907 whole entry, looked up): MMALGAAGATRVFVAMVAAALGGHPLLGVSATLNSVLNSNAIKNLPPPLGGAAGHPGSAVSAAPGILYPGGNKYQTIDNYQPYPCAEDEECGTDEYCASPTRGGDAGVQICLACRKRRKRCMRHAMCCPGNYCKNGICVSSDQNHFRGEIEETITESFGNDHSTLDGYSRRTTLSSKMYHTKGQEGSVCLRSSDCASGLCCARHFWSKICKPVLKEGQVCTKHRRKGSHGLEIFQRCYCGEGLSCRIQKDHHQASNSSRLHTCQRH
Chain of Follistatin-related protein 3 (Homo sapiens) (O95633 whole entry, looked up): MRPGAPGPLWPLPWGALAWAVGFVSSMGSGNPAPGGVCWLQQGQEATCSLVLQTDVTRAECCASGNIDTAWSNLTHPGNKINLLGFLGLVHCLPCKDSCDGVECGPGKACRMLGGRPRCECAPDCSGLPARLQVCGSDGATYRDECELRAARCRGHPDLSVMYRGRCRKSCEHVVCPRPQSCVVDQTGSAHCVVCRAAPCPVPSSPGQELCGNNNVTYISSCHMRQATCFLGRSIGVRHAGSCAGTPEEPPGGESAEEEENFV

Regarding `C=CCNC(=O)[C@H]1[C@@H]2C(=O)O[C@@H](c3ccccc3)[C@@H](c3ccccc3)N2[C@@H](c2ccccc2OCCO)[C@]12C(=O)N(C(=O)OCCOC)c1ccc(C#CCC(C(=O)OC)C(=O)OC)cc12`, the composite z-score stood at 1.1 in experiment [1]; 0.572 in [2]; 0.155 in [3]; 0.541 in experiment [5]; 1.29 in experiment [6]; 0.328 in experiment [7]. The composite z-score is 0.919 in experiment [8]; 0.271 in experiment [9]; 0.641 in [10]; -0.29 in [11]; 0.208 in experiment [13]; 1.57 in experiment [14]. Moreover, the composite z-score in experiment [15] was 0.865; in experiment [16], -0.012; in experiment [17] it was 0.217; in experiment [18], 0.419; in [19] it was 0.926; in [20], 1.87. The results for the z-score in experiment [4] and in experiment [12] were -1.69 (inactive) and -1.22, respectively.
With `Cc1ccc(N2C(=O)c3ccccc3[C@@H](C(=O)NCc3ccccc3)[C@@H]2c2ccc(CO)cc2)nc1`, the composite z-score in experiment [1] was -0.566; in [2] it was 0.601; in [3], 1.01; in experiment [5], 0.329; in experiment [6] it was -1.13; in experiment [7] it was -0.446. Moreover, the composite z-score in [8] was -0.526; in experiment [9] it was 0.251; in [10], 1.71; in experiment [11] it was -0.752; in experiment [13], -0.292; in experiment [14] it was -0.869. Also, the composite z-score in experiment [15] is -0.313; in experiment [16], -0.148; in [17], 0.901; in experiment [18], -0.361; in [19], 0.776; in experiment [20] it was -0.326. The z-score in experiment [4] was -1.47 (inactive); in experiment [12] it was -0.139.
Regarding `C[N+](C)(C)CCCCNC(=O)[C@@H]1C[C@@H]2C(=O)N3CCC[C@H]3C(=O)N2[C@@H]1c1cccc(OCCO)c1`, the composite z-score was 0.577 in experiment [1]; -0.222 in experiment [2]; -0.0397 in experiment [3]; 0.455 in experiment [5]; 0.249 in experiment [6]; 0.495 in [7]. Also, the composite z-score in [8] was 1.45; in [9], 1.44; in [10], 0.0648; in experiment [11] it was -0.745; in [13] it was 1.14; in experiment [14], -0.794. The composite z-score was 0.658 in experiment [15]; -0.162 in experiment [16]; -0.0626 in [17]; -0.0645 in experiment [18]; 1.62 in experiment [19]; 1.16 in experiment [20]. Also, the figures for the z-score in experiment [4] and in experiment [12] were 0.0434 (inactive) and 0.0741, respectively.
As for `CN(C)C(=O)[C@@]1(Cc2ccccc2N=[N+]=[N-])N=C(c2ccc(OCCCO)cc2)O[C@H]1c1ccccc1CN=[N+]=[N-]`, the composite z-score worked out at 1.68 in experiment [1]; 1.22 in experiment [2]; 1.3 in experiment [3]; 0.689 in experiment [5]; 1.21 in experiment [6]; 0.0256 in experiment [7]. The composite z-score worked out at 0.482 in [8]; 0.4 in experiment [9]; 0.676 in [10]; 0.646 in experiment [11]; 0.048 in experiment [13]; 2.51 in experiment [14]. Further, the composite z-score in experiment [15] worked out at 1.22; in experiment [16], 0.13; in experiment [17], 0.721; in experiment [18] it was 1.78; in experiment [19] it was 3.11; in [20], 2.96. Besides, the z-score was -0.636 (inactive) in experiment [4] and -2.12 in [12].
Consider `CCCC[C@@H]1C[C@H]1[C@@H](NC(=O)c1ccccc1)c1ccccc1C(F)(F)F`, for which the composite z-score in [1] was 1.15; in experiment [2], 0.526; in [3] it was 1.05; in [5], 0.0165; in [6], 0.415; in [7], -0.279. In addition, the composite z-score is -0.0027 in experiment [8]; -0.521 in experiment [9]; 0.616 in [10]; 1.38 in experiment [11]; -0.641 in experiment [13]; 1.04 in [14]. The composite z-score in [15] was 1.09; in experiment [16], -0.127; in [17], 0.204; in [18], 1.39; in experiment [19] it was 1.06; in [20], 1.61. The z-score was -0.261 (inactive) in [4] and -0.696 in experiment [12].

The record behind these values is PubChem BioAssay.
